Wnt bcat act = activators of Wnt/beta-catenin signaling | Wnt/beta-catenin reporter cell assay, activator, plate reader | activation, % at 9.35 µM | actives 1.2% (n = 300,000); in the data active = activation above about 30%, passing the limit was not always enough;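 also: 0% = neutral control wells and 100% = positive control wells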
esBAF inh = inhibitors of esBAF chromatin remodeling in mouse ES cells | actives 2% (n = 350,000) | Bmi1-luciferase knock-in reporter, 24 h; 100% = twice the neutral-well signal | reporter increase, % at 12.5 µM; in the data active = activation above about 40%;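 also: 0% = median of the plate's neutral control wells and 100% = double that signal; a rise in the Bmi1 reporter signal indicates esBAF inhibition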
MITF act = MITF TRPM1 promoter activation in melanoma cells; SK-MEL-5 TRPM1-promoter luciferase, 24 h; % of positive control, neutral wells = 0; activation, % at 12.5 µM; actives 0.75% (n = 300,000);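 active = mean activation of at least 80% with every replicate also reaching 80%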;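 also: 0% = neutral control wells and 100% = parthenolide positive control wells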
miR122 inh = miR-122 inhibition in Huh7 cells. Huh7 miR-122 Renilla luciferase sensor, 48 h; neutral wells = 0, positive control = 100. activation (reporter increase), % at 12.5 µM. actives 0.3% (n = 340,000);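 active = mean replicate activation score at least 90 and every replicate individually at or above 90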;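 also: higher luciferase means less miR-122 activity so hits act as miR-122 inhibitors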
HIV Env fusion = inhibitors of HIV Env-mediated cell fusion. HeLa-JRFL Env/CEM21 cell fusion, luciferase. inhibition, % at 12.3 µM. actives 1.1% (n = 360,000). AID 651610;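 active = mean replicate inhibition score of at least 50 and every replicate individually at or above 50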;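 also: 0% = plate neutral controls and 100% = maraviroc near 300 nM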
* marks the source's active call; other numbers are inactive results; ? = inconclusive; . = no result shown; [ ] = dose if it differs, or a comment. In the library only some 3.4% were active in any assay of this set; here they are far more common.

SMILES | Wnt bcat act | esBAF inh | MITF act | miR122 inh | HIV Env fusion
C[C@H](O)C#Cc1ccc2c(c1)O[C@H](CN(C)C(=O)c1ccccc1)[C@H](C)CN([C@@H](C)CO)S2(=O)=O | . | -1 | . | -1[16.7 µM] | 18[16.7 µM]
CC(=O)N1[C@@H]2c3ccc(C4=CCCCC4)c(=O)n3C[C@H]1[C@H](CO)[C@H]2C(=O)N[C@@H](C)c1ccccc1 | . | 2 | . | . | -6[16.7 µM]
CCCNC(=O)N(C)C[C@@H]1Oc2ncc(-c3ccncc3)cc2C(=O)N([C@@H](C)CO)C[C@@H]1C | . | -3 | . | 0[16.7 µM] | -6[16.7 µM]
CCOC(=O)C1(Cc2cccc(OC)c2)CCCN(C(=O)c2cc(C)on2)C1 (stereo unspecified) | 12 | 48* | 31 | . | -18
C[C@@H]1CCCCO[C@@H](CN(C)C(=O)Nc2ccccc2)[C@H](C)CN([C@@H](C)CO)C(=O)c2cc(NC(=O)c3ccncc3)ccc2O1 | . | 7 | . | -5[16.7 µM] | 12[16.7 µM]
CSc1ccccc1C(=O)Nc1cc(C)ccc1C | -6 | . | -4 | . | 1
CCOC(=O)c1c(C)[nH]c(N=Nc2ccc(C)cc2)c1C | . | 62* | 124* | -2 | .
CCCN1C[C@H](C)[C@@H](OC)CN(C)C(=O)c2ccc(NC(=O)c3ccc(F)cc3)cc2OC[C@H]1C | . | -1 | . | -17[16.7 µM] | -4[16.7 µM]
CC(=O)c1c(C)[nH]c(C(=O)OCc2ccccc2)c1C | 26 | 40* | 50 | . | 3
CC1(Cc2ccccc2C#N)C(=O)Nc2cc(-c3ccccc3Cl)ccc21 (stereo unspecified) | -3 | 0 | . | -3 | 57*
Cn1c(=O)c2cn3c(c2n(C)c1=O)C(c1ccccc1)CC(c1ccccc1)=N3 (stereo unspecified) | -3 | 77* | -21 | 16 | .
COc1ccc(NC(=O)NS(=O)(=O)c2ccc(C)cc2)cc1OC | 32* | -3 | 5 | -7 | -2
Cc1noc(/C=C/c2ccccn2)c1[N+](=O)[O-] | 0 | 48* | . | 2 | -14
COc1ccc2nc(C)cc(NCCN3CCOCC3)c2c1 | -2 | 0 | 18 | 0 | -13
CCOC(=O)/C(C#N)=C/Nc1ccccc1OC | . | 47* | 117* | 5 | -356
C/C(=N\Nc1ccc(S(=O)(=O)Nc2ccc(Cl)cc2)cc1[N+](=O)[O-])c1ccc(N2CCOCC2)cc1 | ? | . | -13 | 170* | -17
CSc1ccccc1OCc1cc(C(=O)NCCc2ccco2)no1 | 6 | 65* | 53 | -4 | -3
Cc1ccccc1S(=O)(=O)Nc1ccc2c(c1)C(=O)N(C)[C@H]1CC[C@H](CC(=O)O)O[C@@H]1CO2 | . | 2 | . | -18[16.7 µM] | -6[16.7 µM]
CC(C)(C)C(=O)Nc1sc(-c2ccccc2)cc1C(=O)O | 26 | . | 25 | 11 | -31
COc1ccc(N2CCN(C(=O)c3ccc(-c4nc5ccccc5s4)o3)CC2)cc1 | 4 | 43* | 20 | 1 | -14
CSc1ncnc2c1ncn2CCCN[C@H](C)c1cccc2ccccc12 | -2 | 2 | . | 0 | 58*
C[C@H]1CN([C@@H](C)CO)C(=O)c2cc(NC(=O)C3CC3)ccc2O[C@H]1CN(C)C(=O)NC1CCCCC1 | . | 8 | . | -9[16.7 µM] | -2[16.7 µM]
CCn1c(SC(C)C(=O)NC2CCCC2)nc2cc(S(N)(=O)=O)ccc21 (stereo unspecified) | 48* | -5 | -9 | -8 | 5
O=C(Cc1csc(NC(=O)Nc2ccc(Cl)cc2)n1)NCc1ccccn1 | 3 | 45* | 58 | . | -12
CN(C)CCCN1C(=O)c2cccc3cccc(c23)C1=O | -1 | -3 | . | . | -14
SMILES | Wnt bcat act | esBAF inh | MITF act | miR122 inh | HIV Env fusion
CN1C(=O)c2cc(NS(C)(=O)=O)ccc2OC[C@@H]2O[C@H](CC(=O)NCc3ccc(-c4ccccc4)cc3)CC[C@@H]21 | . | 7 | . | . | 53[16.7 µM]
CC(=O)N(C)c1ccc(OCC(O)Cn2c(C)nc3ccccc32)cc1 (stereo unspecified) | -2 | . | -15 | . | -11
COc1ccc(CN(C)C[C@H]2Oc3ccc(NS(=O)(=O)c4ccc(C)cc4)cc3C(=O)N([C@H](C)CO)C[C@@H]2C)cc1 | . | -6 | . | 6[16.7 µM] | .
Cc1sc2nc(CSCC(=O)Nc3ccc(C(F)(F)F)cc3)[nH]c(=O)c2c1C | -2 | -6 | -6 | . | 78*
CS(=O)(=O)Nc1cccc(NC(=O)c2ccc(-c3ccc(F)c(F)c3)c3ccoc23)c1 | 5 | 6 | . | 1 | -12
O=C(C[C@H]1CC[C@H](NC(=O)C2CCC2)[C@H](CO)O1)NCc1ccccc1Cl | . | 0 | . | . | -17[16.7 µM]
Cc1ccc(C(=O)Nc2nc(C(C)(C)C)cs2)s1 | . | 66* | 68 | -10 | .
O=c1c2ccccc2nc2ccccn12 | 5 | . | 39 | . | -1
CC(C)c1ccc(NC(=O)C[C@H]2CC[C@H]3[C@@H](COc4ccc(NC(=O)Nc5ccc(F)c(F)c5)cc4C(=O)N3C)O2)cc1 | . | 32 | . | -45[16.7 µM] | 70*[16.7 µM]
C[C@@H]1CN([C@H](C)CO)C(=O)c2cc(NS(=O)(=O)c3ccccc3)ccc2O[C@@H](C)CCCCO[C@H]1CN(C)S(=O)(=O)c1ccc(F)cc1 | . | -1 | . | -6[16.7 µM] | -43[16.7 µM]
COc1ccccc1NC(=O)CN(c1ccc(C23CC4CC(CC(C4)C2)C3)cc1)S(C)(=O)=O | . | 9 | -1 | -4 | 104*
C/C(N)=C(/C#N)C(=O)CSc1nc2ccccc2c(=O)n1Cc1ccc(C)cc1 | -7 | . | -12 | 2 | 15
C[C@H]1CCCCO[C@@H](CN(C)C(=O)Nc2ccccc2)[C@@H](C)CN([C@@H](C)CO)C(=O)c2cc(NS(=O)(=O)c3cn(C)cn3)ccc2O1 | . | 3 | . | 4[16.7 µM] | 5[16.7 µM]
C[C@@H]1CCCCO[C@@H](CN(C)C(=O)Cc2ccccc2)[C@H](C)CN([C@H](C)CO)C(=O)c2cc(NC(=O)CCC(F)(F)F)ccc2O1 | . | 17 | . | -3[16.7 µM] | 2[16.7 µM]
C[C@H]1CN([C@@H](C)CO)C(=O)c2cc(NS(=O)(=O)c3cccs3)ccc2O[C@H]1CN(C)CC1CCCCC1 | . | -6 | . | -3[16.7 µM] | 7[16.7 µM]
CO[C@H]1CN(C)C(=O)c2ccc(NS(C)(=O)=O)cc2OC[C@H](C)N(Cc2cncnc2)C[C@H]1C | . | -3 | . | -13[16.7 µM] | -13[16.7 µM]
C[C@H](CO)N1C[C@H](C)[C@@H](CN(C)C(=O)c2ccccc2)Oc2ncc(C#CC3CC3)cc2C1=O | . | 2 | . | 9[16.7 µM] | 0[16.7 µM]
COc1ccc2cc(C(=O)NCC(=O)O)sc(=O)c2c1OC | . | . | 5 | 4 | .
Cc1cc(Cl)c(S(=O)(=O)Nc2ccc3c(c2)OCCO3)cc1OCC(=O)NC1CCCCC1 | -11 | -10 | 5 | 157* | -23
CN(CCc1ccccc1)C(=O)c1cc(COc2ccc(F)cc2Cl)on1 | 11 | 43* | 60 | 1 | -16
O=C(NN=C1CCCC1)c1n[nH]c2c1CCCC2 | 54* | . | 16 | . | 0
O=C(Nc1nc(-c2ccc(Cl)cc2Cl)cs1)C1CCCO1 (stereo unspecified) | 1 | . | 12 | -13 | 33
Cc1cccc(-n2c(SCC(=O)NCc3ccco3)nc3ccccc3c2=O)c1 | . | 3 | . | 11 | 62*
CCCC(=O)Nc1ccc2c(c1)C(=O)N(C)C[C@H](OC)[C@@H](C)CN(S(=O)(=O)c1cn(C)cn1)[C@H](C)CO2 | . | 3 | . | . | .
Cc1ccc(S(=O)(=O)NC(=NCc2ccccc2)c2ccc(F)cc2)cc1 | -7 | 9 | 1 | 116* | 19
COc1ccc(-n2c(C)c(C)c3c(NCCCO)ncnc32)cc1 | 6 | 40 | 32 | -4 | 2
O=C(C[C@H]1C[C@@H]2c3cc(NC(=O)C4CCOCC4)ccc3O[C@@H]2[C@H](CO)O1)NCc1ccc(Cl)cc1 | . | 3 | . | -1[16.7 µM] | -9[16.7 µM]

High-throughput results: PubChem, Broad Institute
